Compound activity: PubChem, Broad Institute
U2OS ROS induce: cancer cell ROS induction. U2OS ROS induction, H2DCF-DA fluorescence. ROS induction (% of piperlongumine), % at 10 µM. 46,000 compounds, 2% hits; in the data active = ROS induction above about 79%, passing the limit was not always enough
Each line names hits and unclear results; the compound was inactive in the other large screens. Many of the other results were omitted from the sample, so hits are more common in it than they were.

COc1ccc(-c2cc(C(=O)NC3CCCC3)c3ccccc3n2)cc1	none
CC(=O)Nc1ccccc1NC(=O)COc1cc(C)c(Br)c(C)c1	none
C[C@H]1CN([C@@H](C)CO)C(=O)Cc2cc(NC(=O)Cc3cn(C)c4ccccc34)ccc2O[C@@H]1CN(C)S(=O)(=O)c1ccc(F)cc1	U2OS ROS induce 89
COc1ccc(S(=O)(=O)N(C)C[C@H]2Oc3ccc(NS(=O)(=O)c4c(C)noc4C)cc3C(=O)N([C@H](C)CO)C[C@H]2C)cc1	none
COc1cccc(NC(=O)N(C)C[C@H]2OCc3cnnn3CCCC(=O)N([C@H](C)CO)C[C@H]2C)c1	none
C[C@@H]1CN([C@H](C)CO)C(=O)c2cccc(NC(=O)NC3CCCCC3)c2O[C@@H]1CN(C)Cc1ccccc1	none
COc1ccc(NC(=O)N(C)C[C@H]2Oc3c(NC(=O)Nc4ccc(C(F)(F)F)cc4)cccc3C(=O)N([C@H](C)CO)C[C@H]2C)cc1	none
Cc1noc(C)c1S(=O)(=O)Nc1cccc2c1O[C@H](CN(C)Cc1ccc(-c3ccccc3)cc1)[C@H](C)CN([C@@H](C)CO)C2=O	U2OS ROS induce 121.7
COc1ccc(C2=NN3COc4ccccc4C3C2)cc1 (stereo unspecified)	none
COC(=O)c1cccc(C(=O)Nc2ccc(F)cc2)n1	none
O=C(Nc1ccc(C(F)(F)F)cc1)c1cnc(N2CCN(c3ccccn3)CC2)c2ccccc12	U2OS ROS induce 95.9
O=C(COc1cccc(NC(=O)c2ccccc2[N+](=O)[O-])c1)c1ccc(F)cc1	none
C[C@H]1CN([C@@H](C)CO)C(=O)c2cccc(NC(=O)c3cnccn3)c2O[C@H]1CN(C)C	none
COc1ccc(NC(=O)N(C)C[C@H]2Oc3ccc(NC(=O)C4CC4)cc3CC(=O)N([C@@H](C)CO)C[C@H]2C)cc1	none
CCn1c(SCC(=O)Nc2cccc(OC)c2)nnc1-c1ccncc1	none
O=c1n(CCCN2CCN(c3cccc(Cl)c3)CC2)nc2ccccn12	none
C[C@@H]1CCCCO[C@@H](CN(C)S(C)(=O)=O)[C@@H](C)CN([C@H](C)CO)C(=O)c2cc(NC(=O)Cc3ccccc3)ccc2O1	U2OS ROS induce 84
Cc1csc2nc(CSc3ccc(Cl)cc3)c(Br)n12	none
C[C@@H]1CN([C@H](C)CO)C(=O)c2cc(NC(=O)Cn3cnnn3)ccc2O[C@H]1CN(C)C	none
CC1=C(CO)C(=O)OC([C@@H](C)C2CC[C@H]3C4C[C@H]5O[C@]56[C@@H](O)C=CC(=O)[C@]6(C)C4CC[C@]23C)C1 (stereo partly specified)	U2OS ROS induce 137.5
COCCOC(=O)N1C(=O)[C@@]2(c3cc(C#CC4(O)CCCCCC4)ccc31)[C@H](c1ccc(O)cc1)N1[C@H](c3ccccc3)[C@H](c3ccccc3)OC(=O)[C@H]1[C@@H]2C(=O)N1CCN(c2ncccn2)CC1	none
Cc1ccc(-c2nn3c(C)nnc3c3ccccc23)cc1S(=O)(=O)NCc1ccco1	U2OS ROS induce 125
COCCOC(=O)N1C(=O)[C@@]2(c3ccccc31)[C@H](C(=O)Nc1nc3ccccc3s1)[C@H]1C(=O)O[C@H](c3ccccc3)[C@H](c3ccccc3)N1[C@@H]2c1ccccc1OCCO	none
Nc1ncnc2c1ncn2C1OC(CO)[C@H](O)[C@@H]1S (stereo partly specified)	none
C[C@@H]1CN([C@@H](C)CO)C(=O)Cc2cc(NS(=O)(=O)c3cccs3)ccc2O[C@@H]1CN(C)C	U2OS ROS induce 128
Cc1ccc(CCSc2ccc(Cl)c(Cl)c2)cn1	none
O=C(NCc1ccccn1)c1ccc(NC(=O)c2ccco2)cc1	none
CC(C)(C)c1cn2c3ccccc3nc2n1CCNC1CCCCC1	none
Cc1ccc(S(=O)(=O)N(C)C[C@H]2Oc3c(NC(=O)c4ccncc4)cccc3C(=O)N([C@H](C)CO)C[C@@H]2C)cc1	none
O=C(Cn1c(=O)oc2ccccc21)Nc1ccc(S(=O)(=O)N2CCCC2)cc1	none
CCOC(=O)N1CCN(C(=O)c2cccs2)CC1	none
O=C1O[C@@H](c2ccccc2)[C@@H](c2ccccc2)N2[C@@H](c3ccccc3OCCO)[C@]3(C(=O)Nc4ccccc43)[C@@H](C(=O)O)[C@H]12	none
CCc1ccc(-c2cc(C(=O)OC)c3ccccc3n2)cc1	none
CCn1c(=N)c(S(=O)(=O)c2ccccc2)cc2c(=O)n3ccccc3nc21	U2OS ROS induce 93.5
C[C@H]1CN([C@@H](C)CO)C(=O)Cc2cc(NC(=O)Cc3cn(C)c4ccccc34)ccc2O[C@@H]1CN(C)Cc1ccc(Oc2ccccc2)cc1	none
O=C(CCCN1C(=O)/C(=C\c2cccs2)SC1=S)Nc1ccc(O)cc1	none
Cc1ccc(CN(C)C[C@@H]2OCc3cn(nn3)CCCC(=O)N([C@@H](C)CO)C[C@@H]2C)cc1	none
